# Results filed as inconclusive are left out. Calls of active or inactive are those of the source. The call rests on the fitted dose curve; in most records, active means well fitted inhibition curve with a large enough effect; inconclusive means small, poorly fitted or top-dose-only effect; inactive means flat fitted curve, though single readings scatter.
# System: DFO2036
# Assay: qHTS profiling for inhibitors of Plasmodium falciparum proliferation (AID 504749); further: nearly all actives have a fitted effect of over 60% in size;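 on activity, negative = inhibition: 0% = DMSO vehicle and full inhibition = artemisinin control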
# Settings: P. falciparum in erythrocytes, SYBR Green DNA, 72 h; series mostly up to 12.8 µM; activity, negative = inhibition: at the top concentration
# Excerpt: NIH National Institute of Allergy and Infectious Diseases [NIAID] NIH Chemical Genomics Center [NCGC] MLPCN Grant: None Assay Provider: Xinzhuan Su, NIAID NCGC Assay Overview: Plasmodium falciparum is a virulent malarial parasite that kills 1-2 million people worldwide each year. Transmitted by mosquitoes, the sporozoite form of the parasite enters the blood stream to infect hepatocytes, where they become merozoites that infect red blood cells (erythrocytes). Within erythrocytes, merozoites begin a […] cycle of growth and division, after which the parasite is released to infect new red blood cells. Gametocytes, which form within erythrocytes as well, circulate in the bloodstream and are ingested by the mosquito, thereby completing the life cycle. To profile malarial isolates for differential chemical responses and to identify inhibitors of malarial growth, an assay that measures P. falciparum growth and replication within erythrocytes was employed. This assay uses a DNA binding fluorescent dye (SYBR Green) to detect parasite DNA following cell lysis. Because mature erythrocytes lack DNA, only Plasmodium-derived DNA is detected.
# NCGC Assay Protocol Summary: The SYBR Green viability assay was adapted from a method described previously (Plouffe et al., 2008). For screening 3 ul culture medium was dispensed into 1536 well black clear bottom plates (Aurora Biotechnologies) using a Multidrop Combi (Thermo Fisher Scientific Inc.), 23 nL compounds in DMSO were added by a pin tool (Kalypsys), and 5 ul of erythrocytes infected with P. falciparum (0.3% parasitemia, 2.5% hematocrit final concentration) were added. The plates were incubated at 37 C in a humidified incubator in 5% CO2 for 72 h, and 2 ul lysis buffer (20 mM Tris HCl, 10 mM EDTA, 0.16% saponin, 1.6% triton X, 10X SYBR Green I supplied as 10,000X […] by Invitrogen) was added to each well. The plates were mixed for 25 sec with gentle shaking and incubated overnight at room temperature in the dark. The following morning, fluorescence intensity at 485(14) nm excitation and 535(25) nm emission wavelengths was measured on an EnVision (Perkin Elmer) plate reader. Plate reads were normalized relative to the control inhibitor (0.29 uM artemisinin) and vehicle (DMSO) wells present on each plate and then corrected by an algorithm using vehicle-only control plates at the beginning and end of the compound plate stack.
# Potency means the concentration at half of the fitted maximal effect.
Compound,"activity, negative = inhibition",Potency
CC(C)(C)NC[C@H](O)COc1cccc2c1CCC(=O)N2,10.9% (inactive),
CC(=O)O[C@]1(C(C)=O)CC[C@@H]2[C@@H]3C=C(C)C4=CC(=O)CC[C@@]4(C)[C@H]3CC[C@]21C,-3.18% (inactive),
OCC1O[C@H](OC2C(CO)O[C@@](O)(CO)C2O)C(O)C(O)C1O (stereo not given in full),3.34% [at 28.7 µM] (inactive),
CC(=O)O[C@H]1C[C@@]2(C)[C@H](C[C@@H](O)[C@H]3[C@@]4(C)CC[C@@H](O)[C@@H](C)[C@H]4CC[C@@]32C)C1=C(CCC=C(C)C)C(=O)O,3.83% [at 28.7 µM] (inactive),
O=C(O)[C@@H]1CCCN1,4.08% [at 28.7 µM] (inactive),
CCN1CCC[C@@H](OC(=O)C(c2ccccc2)c2ccccc2)C1,-16.8% (inactive),
CCOC(=O)O[C@]1(C(=O)COC(=O)CC)CC[C@@H]2[C@@H]3CCC4=CC(=O)C=C[C@@]4(C)[C@H]3[C@H](O)C[C@]21C,1.95% (inactive),
O=C(OC[C@@H](O)CO)c1ccccc1Nc1ccnc2cc(Cl)ccc12,-1.77% (inactive),
CO[C@@H]1C[C@H](O[C@H]2[C@@H](C)[C@H](O[C@@H]3O[C@@H](C)C[C@@H](N(C)C)[C@@H]3OC(C)=O)[C@H](C)C[C@]3(CO3)C(=O)[C@H](C)[C@H](OC(C)=O)[C@H](C)[C@H](C)OC(=O)[C@@H]2C)O[C@H](C)[C@@H]1OC(C)=O,-26.8% (inactive),
CC(=O)[C@@]1(O)CC[C@H]2[C@H]3C[C@@H](C)C4=CC(=O)C=C[C@]4(C)[C@@]3(F)[C@@H](O)C[C@]21C,-35.3% (inactive),
Nc1nc2ncc(CNc3ccc(C(=O)NC(CCC(=O)O)C(=O)O)cc3)nc2c(=O)[nH]1 (stereo not given),8.68% [at 28.7 µM] (inactive),
CC(=O)N[C@@H]1C(O)OC(CO)C(O)C1O (stereo not given in full),7.97% [at 28.7 µM] (inactive),
N[C@@H]1C(O)OC(CO)C(O)C1O (stereo not given in full),9.45% [at 28.7 µM] (inactive),
CC[C@@]12CCCN3CCc4c(n(c5ccccc45)[C@](O)(C(=O)OC)C1)C32 (stereo not given in full),6.46% [at 28.7 µM] (inactive),
CCCC[C@H](CC)CN1CN(C[C@@H](CC)CCCC)CC(C)(N)C1,-4.33% (inactive),
C[C@H](C(=O)O)c1cccc(Oc2ccccc2)c1,11.5% (inactive),
CCN(CCCCOC(=O)c1ccc(OC)c(OC)c1)[C@@H](C)Cc1ccc(OC)cc1,-4.32% (inactive),
COc1cc2nc(N3CCN(C(=O)[C@@H]4COc5ccccc5O4)CC3)nc(N)c2cc1OC,-9.41% [at 28.7 µM] (inactive),
COc1ccc([C@@H]2CC(=O)c3c(O)cc(O[C@H]4O[C@@H](CO[C@H]5O[C@@H](C)[C@@H](O)[C@@H](O)[C@@H]5O)[C@@H](O)[C@@H](O)[C@@H]4O)cc3O2)cc1O,6.97% (inactive),
CCC(=O)O[C@@]1(C(=O)CCl)C(C)CC2C3CCC4=CC(=O)C=C[C@@]4(C)[C@]3(F)C(O)C[C@]21C (stereo not given in full),,10 µM (active)

Compound,"activity, negative = inhibition",Potency
CCN(CC)[C@@H](C)CN1c2ccccc2Sc2ccccc21,-19.7% (inactive),
CC1(C)S[C@@H]2[C@H](NC(=O)[C@@H](N)c3ccccc3)C(=O)N2[C@H]1C(=O)O[C@H]1OC(=O)c2ccccc21,13% (inactive),
C=Cc1c(C)c2cc3nc(cc4[nH]c(cc5nc(cc1[nH]2)C(C)=C5CCC(=O)O)c(CCC(=O)OC)c4C)[C@@]1(C)C3=CC=C(C(=O)OC)[C@H]1C(=O)OC (tested in a mixture with another compound),,11.2 µM (active)
C[C@H](Oc1ccccc1)C(=O)N[C@@H]1C(=O)N2[C@@H]1SC(C)(C)[C@@H]2C(=O)O,15.6% (inactive),
NC[C@@H]1O[C@H](O[C@H]2[C@H](O)[C@H](O[C@@H]3O[C@H](CO)[C@@H](O)[C@H](N)[C@@H]3O)[C@@H](N)C[C@H]2N)[C@@H](O)[C@H](O)[C@@H]1O,1.29% (inactive),
CCOC(=O)[C@H](CCc1ccccc1)N[C@@H](C)C(=O)N1[C@H](C(=O)O)C[C@H]2CCC[C@@H]21,9.67% [at 28.7 µM] (inactive),
CC=C(/C(=C/C)c1ccc(O)cc1)c1ccc(O)cc1,2.36% (inactive),
COC(=O)N/N=C/C1=C[N+](=O)c2ccccc2[N+]1=O,8.85% [at 28.7 µM] (inactive),
CCC(C)C(=O)OC1CC(O)C=C2C=CC(C)C(CCC(O)CC(O)CC(=O)O)C21 (stereo not given),3.03% [at 28.7 µM] (inactive),
CC[C@](C)(CN(C)C)OC(=O)c1ccccc1,-2.08% (inactive),
CO[C@H]1[C@@H](OC(N)=O)[C@H](O)[C@@H](Oc2ccc3c(O)c(NC(=O)c4ccc(O)c(CC=C(C)C)c4)c(=O)oc3c2C)OC1(C)C,-1.41% (inactive),
CC1(C)OC2CO[C@]3(COS(N)(=O)=O)OC(C)(C)OC3C2O1 (stereo not given in full),7.42% [at 28.7 µM] (inactive),
CCOC(=O)O[C@@H](C)OC(=O)[C@@H]1N2C(=O)[C@@H](NC(=O)[C@@H](N)c3ccccc3)[C@H]2SC1(C)C,9.51% (inactive),
O[C@@](CCN1CCCC1)(c1ccccc1)C1CCCCC1,-17.6% (inactive),
CC(C)=CCC[C@](C)(O)C1CC=C(C)CC1 (stereo not given in full),7.69% [at 28.7 µM] (inactive),
NS(=O)(=O)c1cc2c(cc1C(F)(F)F)N[C@H](Cc1ccccc1)NS2(=O)=O,9.34% (inactive),
Cc1ccc(S(=O)(=O)NC(=O)NN2C[C@H]3CCC[C@@H]3C2)cc1,3.14% (inactive),
CC1=C(C(=O)O)N2C(=O)[C@@H](NC(=O)[C@@H](N)c3ccc(O)cc3)[C@@H]2SC1,6.34% (inactive),
CC(C)(C)NC[C@H](O)COc1cccc2c1C[C@@H](O)[C@@H](O)C2,3.75% (inactive),
CC1C2CCC3C4CC=C5CC(N(C)C)CC[C@@]5(C)C4CC[C@@]32CN1C (stereo not given in full),12.2% [at 28.7 µM] (inactive),

# Source: PubChem BioAssay (NCATS)
